Experimental data published in PubChem BioAssay (Tox21).
Inconclusive results are not listed. Where a structure was tested more than once in an assay, its records may differ in their call. Calls of active or inactive are those of the source. Unless noted, calls come from the whole dose curve; as a rule, active = well fitted curve in the direction sought with a large enough effect in the repeat runs; inconclusive = weak or mixed curves; inactive = no such curve, though single readings can be large; an effect the other way counts as inactive or inconclusive.

Key:
[1] = qHTS assay to identify small molecule agonists of the estrogen related receptor signaling pathway with the pleiotropic PPARgamma coactivator (PGC) (AID 1224823)
Summary of the method: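 Luminescence from One-Glo reagent (30 min, room temperature) was read after 18 h compound treatment at 37 C of PGC/ERR cells plated 6 h beforehand; compounds delivered in DMSO by pin tool.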

[2] = qHTS assay to identify small molecule antagonists of the estrogen related receptor (ERR) signaling pathway from Tox21 library - cell viability counter screen (AID 1224834); note: nearly all actives have a fitted effect of over 30% in size; note: potency is the fitted concentration of half-maximal effect
Summary of the method: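 Compounds in DMSO were pinned onto ERR cells that had been incubated for 6 h, and the plates were held at 37 C for 17.5 h. CellTiter-Fluor reagent was then added and fluorescence was measured after 30 min.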

[3] = target: Nuclear receptor subfamily 1 group I member 3 (Homo sapiens) (UniProt Q14994); experiment: qHTS assay to identify small molecule agonists of the constitutive androstane receptor (CAR) signaling pathway (AID 1224839);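 note: HepG2 cells stably carrying human CAR and a CYP2B6 luciferase reporter; series mostly up to about 92 µM; nearly all actives have a fitted effect of over 15% in size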
Sequence of Nuclear receptor subfamily 1 group I member 3 (Homo sapiens) (Q14994 whole entry, looked up): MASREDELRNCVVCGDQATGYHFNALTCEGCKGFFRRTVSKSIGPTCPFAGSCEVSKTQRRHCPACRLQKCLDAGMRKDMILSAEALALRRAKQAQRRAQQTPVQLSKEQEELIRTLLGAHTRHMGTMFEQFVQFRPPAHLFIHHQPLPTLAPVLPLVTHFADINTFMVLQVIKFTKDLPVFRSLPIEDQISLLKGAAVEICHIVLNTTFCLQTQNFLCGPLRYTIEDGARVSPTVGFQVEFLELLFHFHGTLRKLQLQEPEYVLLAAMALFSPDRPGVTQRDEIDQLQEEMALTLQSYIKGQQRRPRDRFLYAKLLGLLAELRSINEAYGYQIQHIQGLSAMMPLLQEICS
Summary of the method: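 Double-stable HepG2 cells (hCAR, CYP2B6-2.2kb) seeded 4 h before compound addition. Exposure 24 h with 0.75 uM PK11195 final. Luciferase detected by ONE-Glo.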

[4] = target: Luciferin 4-monooxygenase (Photinus pyralis) (UniProt P08659); experiment: qHTS assay to identify small molecule inhibitors of firefly luciferase (AID 1224835); note: nearly all actives have a fitted effect of over 25% in size; note: potency is the fitted concentration of half-maximal effect
Sequence of Luciferin 4-monooxygenase (Photinus pyralis) (P08659 whole entry, looked up): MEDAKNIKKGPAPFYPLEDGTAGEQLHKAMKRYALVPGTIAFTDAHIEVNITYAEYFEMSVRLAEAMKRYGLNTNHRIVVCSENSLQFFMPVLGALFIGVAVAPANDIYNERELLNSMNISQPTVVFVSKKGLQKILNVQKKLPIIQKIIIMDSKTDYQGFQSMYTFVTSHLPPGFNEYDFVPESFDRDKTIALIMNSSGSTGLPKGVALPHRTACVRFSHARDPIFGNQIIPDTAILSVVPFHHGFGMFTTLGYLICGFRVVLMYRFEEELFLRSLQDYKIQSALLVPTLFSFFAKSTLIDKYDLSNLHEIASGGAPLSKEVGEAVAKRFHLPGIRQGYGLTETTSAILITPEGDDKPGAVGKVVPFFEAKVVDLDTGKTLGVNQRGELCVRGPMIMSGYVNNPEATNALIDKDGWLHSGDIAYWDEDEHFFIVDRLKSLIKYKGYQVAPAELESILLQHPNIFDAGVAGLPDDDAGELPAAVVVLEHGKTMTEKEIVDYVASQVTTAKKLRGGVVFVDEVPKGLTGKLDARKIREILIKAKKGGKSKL
Summary of the method: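 Quantitative HTS format; KM concentrations of both substrates. Purified P. pyralis FLuc activity quantified from luminescence images.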

[5] = qHTS assay to identify small molecule agonists of the constitutive androstane receptor (CAR) signaling pathway - cell viability counter screen (AID 1224836); note: series mostly up to about 92 µM; nearly all actives have a fitted effect of over 45% in size
Summary of the method: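 Using CellTiter-Fluor, viability of HepG2 cells harbouring hCAR and CYP2B6-2.2kb was measured following 23 h incubation with a 15-concentration compound series plus PK11195 (0.75 uM final).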

[6] = qHTS assay to identify small molecule antagonists of the constitutive androstane receptor (CAR) signaling pathway - cell viability counter screen (AID 1224837); note: nearly all actives have a fitted effect of over 45% in size; note: potency is the fitted concentration of half-maximal effect
Summary of the method: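 Cells are seeded, rested 4 hr at 37 C/5% CO2, dosed with compound (15-point series) and 50 nM CITCO, incubated a further 23 hr, and then CellTiter-Fluor reagent is added before fluorescence is read. The line is HepG2 with stable hCAR and CYP2B6-2.2kb.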

[7] = qHTS assay to identify small molecule antagonists of the estrogen related receptor signaling pathway with the pleiotropic PPARgamma coactivator (PGC) from Tox21 10K library - cell viability counter screen (AID 1224840; active = well fitted cell-killing curve with a large enough effect in the repeat runs, not every such curve was filed as active; note: nearly all actives have a fitted effect of over 40% in size; note: potency is the fitted concentration of half-maximal effect)
Summary of the method: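 Cell viability is measured by CellTiter-Fluor fluorescence in PGC/ERR cells that receive compounds after a 6-hour attachment period and are then incubated 17.5 hours at 37 C.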

[8] = target: Thyrotropin receptor (Homo sapiens) (UniProt P16473); experiment: qHTS assay to identify small molecule agonists of the thyroid stimulating hormone receptor (TSHR) signaling pathway (AID 1224843; calls by dose curve; note: nearly all actives have a fitted effect of over 45% in size)
Sequence of Thyrotropin receptor (Homo sapiens) (P16473 whole entry, looked up): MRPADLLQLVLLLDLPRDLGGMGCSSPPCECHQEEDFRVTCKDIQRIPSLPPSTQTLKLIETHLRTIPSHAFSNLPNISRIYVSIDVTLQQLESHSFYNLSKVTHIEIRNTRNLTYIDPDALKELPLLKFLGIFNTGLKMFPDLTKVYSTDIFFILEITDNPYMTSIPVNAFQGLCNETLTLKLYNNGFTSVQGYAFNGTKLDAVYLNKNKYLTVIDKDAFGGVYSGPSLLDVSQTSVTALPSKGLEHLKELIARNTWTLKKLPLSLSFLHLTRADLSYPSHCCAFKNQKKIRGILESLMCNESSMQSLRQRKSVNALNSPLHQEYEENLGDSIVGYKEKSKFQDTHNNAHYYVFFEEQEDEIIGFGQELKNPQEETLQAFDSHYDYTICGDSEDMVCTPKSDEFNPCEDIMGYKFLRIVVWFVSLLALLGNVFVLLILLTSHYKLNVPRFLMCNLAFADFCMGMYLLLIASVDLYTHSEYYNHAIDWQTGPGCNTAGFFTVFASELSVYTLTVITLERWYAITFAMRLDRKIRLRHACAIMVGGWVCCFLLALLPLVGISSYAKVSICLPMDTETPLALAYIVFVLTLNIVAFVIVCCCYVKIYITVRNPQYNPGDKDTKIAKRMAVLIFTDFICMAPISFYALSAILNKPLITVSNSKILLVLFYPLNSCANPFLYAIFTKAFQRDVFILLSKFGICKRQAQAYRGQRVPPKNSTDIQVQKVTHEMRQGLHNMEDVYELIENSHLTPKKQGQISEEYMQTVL
Summary of the method: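 Compounds are titrated over 15 concentrations, in triplicate, onto TSHR-HEK293 cells seeded at 800/well. Plates sit 30 min at room temperature before cAMP-d2 and anti-cAMP cryptate are added; signal is read after a further hour.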

[9] = target: Nuclear receptor subfamily 1 group I member 3 (Homo sapiens) (UniProt Q14994); experiment: qHTS assay to identify small molecule antagonists of the constitutive androstane receptor (CAR) signaling pathway (AID 1224838);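 note: HepG2 cells stably expressing hCAR with CYP2B6 luciferase reporter stimulated by CITCO; nearly all actives have a fitted effect of over 40% in size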
Summary of the method: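 Luminescence from a CYP2B6-2.2kb promoter reporter in hCAR-expressing HepG2 cells reflects CAR signaling. Cells received compounds at 15 concentrations and 50 nM CITCO (final), then incubated 24 h at 37 C/5% CO2.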

[10] = qHTS assay to identify small molecule antagonists of the estrogen related receptor signaling pathway with the pleiotropic PPARgamma coactivator (PGC) from Tox21 10K library (AID 1224841; call rule not given here; note: series mostly up to about 92 µM; actives are mostly falling curves and most rising ones were filed inactive; nearly all actives have a fitted effect of over 50% in size)
Summary of the method: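 Cells stably carrying the PGC/ERR reporter, seeded at 2,000 per well, received pin-transferred compounds 6 h post-plating. Exposure lasted 18 h at 37 C. Signal: One-Glo luminescence.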

Measured: Potency

Cn1c(=O)c2c(ncn2C)n(C)c1=O
inactive: [1] | [3]
55.1 µM (active) and inactive: [2]

C=CCc1ccc(O)c(OC)c1
not listed: [1] | [9] | [10]
inactive: all other assays above

CCCc1cc(=O)[nH]c(=S)[nH]1
inactive: [2] | [4] | [6] | [9] | [3] | [8]

CC1(C)O[C@@H]2C[C@H]3[C@@H]4CCC5=CC(=O)C=C[C@]5(C)[C@@]4(F)[C@@H](O)C[C@]3(C)[C@]2(C(=O)CO)O1
inactive: [2] | [4] | [5] | [6] | [7] | [10]

O=c1[nH]cnc2c1ncn2[C@H]1CC[C@@H](CO)O1
not listed: [1] | [7] | [9]
inactive: all other assays above

NS(=O)(=O)c1cc2c(cc1Cl)NCNS2(=O)=O
inactive: [1] | [4] | [6] | [7] | [10] | [8]

O=c1[nH]cc(F)c(=O)[nH]1
inactive: [8]
31.8 µM (active) and inactive: [2]
44.9 µM (active) and inactive: [7]
41.5 µM (active) and inactive: [4]

COc1ccc2cc(S(=O)(=O)N[C@H](CC(=O)N[C@H](Cc3ccc(CN4[C@H](C)CCC[C@@H]4C)cc3)C(=O)N(C)C(C)C)c3ccc4c(c3)OCO4)ccc2c1
inactive: [4] | [3] | [8]
active: [2] 51.6 µM | [6] 25.8 µM | [7] 29 µM

CN[C@H]1CC[C@@H](c2ccc(Cl)c(Cl)c2)c2ccccc21
inactive: [4] | [5] | [6] | [3] | [10]
active: [7] 26.6 µM

O=C1c2c(O)cccc2Cc2cccc(O)c21
inactive: [2] | [4] | [6] | [7] | [8]

CC(C)c1c(C(=O)Nc2ccccc2)c(-c2ccccc2)c(-c2ccc(F)cc2)n1CC[C@@H](O)C[C@@H](O)CC(=O)O
inactive: [2] | [6] | [3] | [8]

C=C(C)C(=O)OCC(C)O (stereo not given)
inactive: [4] | [5] | [6] | [3] | [8]
